H9c2 protect – cardioprotection against H2O2-induced cell death, primary screen, uHTS, H9c2 cells, ATPLite luminescence; H9c2 cardiomyocytes, H2O2 injury protection, 2 h; protection from H2O2 cell death, % at 20 µM; actives 0.63% (n = 360,000);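 active = compounds giving at least 50% protection of heart cells from peroxide-induced death in the single-dose screen, raw or plate-pattern-corrected value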;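 note: 0% = DMSO wells with peroxide and 100% = DMSO wells without peroxide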
Vif inh – HIV Vif self-association inhibitors, primary screen, imaging, HEK293T, single point; AID 602346, 2012; actives 0.35% (n = 340,000); HEK293T cells, Vif self-association by quenched fluorescence, 24 h; inhibition, % at 7.49 µM; in the data active = inhibition above about 50%, passing the limit was not always enough
N-glyco inh – increase of ERlucT glycosylation luciferase signal, primary screen, N-linked glycosylation inhibitor project, D54 ERlucT cells, luminescence, set 2; D54 ERlucT glycosylation luciferase reporter, 24 h; percent of 100 nM tunicamycin response; reporter increase, % at 12.5 µM; actives 0.23% (n = 360,000);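 active = mean luciferase reporter signal, scaled so untreated is 0 and the glycosylation-blocking control 100, at or above a set limit in every replicate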;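 note: luciferase carries N-glycosylation sites so blocking glycosylation raises the light; 0% = median of neutral control wells and 100% = median of 100 nM tunicamycin wells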
aDG glyco up – activators of alpha-DG glycosylation, primary screen, uHTS, Pro5-aDG cells, AlphaScreen; actives 0.22% (n = 360,000); activation, % at 10 µM; alpha-DG glycosylation AlphaScreen (IIH6); 0% Pro5, 100% B10-LARGE cell signal;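 active = activation of at least 8% versus controls, or a plate z-score of at least 8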;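 note: Pro5 are CHO cells carrying HIG-tagged alpha-DG that lacks glycosylation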
ARNT-TACC3 inh – disruptors of ARNT/TACC3 protein interaction, primary screen, biochemical, AlphaScreen, single concentration. Transforming acidic coiled-coil-containing protein 3 (Homo sapiens), Q9Y6A5. AlphaScreen His-ARNT PAS-B/GST-TACC3 binding, luminescence; TACC3 fragment carries E629A point mutation. inhibition, % at 9.99 µM. actives 0.66% (n = 390,000);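 active = mean inhibition of replicates at least 50% and at least half of replicates each reaching 50%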;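 note: 0% = complete ARNT plus TACC3 wells and 100% = ARNT alone without TACC3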
ARNT Alpha ctr-1 – AlphaScreen signal interference compounds, dose response, artefact control for ARNT-TACC3 interaction inhibitor project, biochemical, luminescence, cherry-pick. shares compounds with ARNT-TACC3 inh. His-ARNT PASB-GST AlphaScreen artifact counter-screen. AC50, µM (highest dose often 68 µM), for the others: at the highest dose activity change, negative = signal decrease. actives 50% (n = 1,200). AID 651705, 2012;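 active = every separate test run was called active for a drop in luminescence, with AC50 within twice the top valid dose, actives reach about 71 µM in these data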
ARNT Alpha ctr-2 – AlphaScreen signal interference by compounds, dose response, artefact control for ARNT/TACC3 disruptor project, biochemical, dual-tagged ARNT, dry powder; shares compounds with ARNT-TACC3 inh; Dual-tagged His-ARNT PASB-GST AlphaScreen artifact counter-screen; AC50, µM; actives 70% (n = 45);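 active = luminescence drop, with half-maximal potency fitted within twice the sample's top valid dose, cut at about 70 µM in these data; inactive = the rest, including signal moving the wrong way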
The depositor's hits bear a star; ? = inconclusive; . = no result given; + = active, no number; [ ] = another dose, or the depositor's remark. In the library only some 1.7% were active in any assay of this set; here they are far more common.

SMILES	H9c2 protect	Vif inh	N-glyco inh	aDG glyco up	ARNT-TACC3 inh	ARNT Alpha ctr-1	others
COc1ccc(-c2cc(C(=O)NCc3ccco3)c3ccccc3n2)cc1OC	21.6	-7.2	1.5	0.1	-8.2	.
C(=NN=Cc1c[nH]c2ccccc12)c1c[nH]c2ccccc12	2.9	.	3.1	0.1	.	.
c1ccc(-c2nnc(SCc3nc4ccccc4[nH]3)n2Cc2ccco2)nc1	-6.8	-14.1	1.7	0.1	60.9*	-11.1%
Cc1ccc(S(=O)(=O)Nc2ccc3c(c2)CC(=O)N([C@H](C)CO)C[C@@H](C)[C@@H](CN(C)S(=O)(=O)c2ccc(F)cc2)O3)cc1	.	.	.	.	3.0	.
COC1=C(Br)C(=O)c2nc(C)ccc2C1=O	-20.5	7.9	5.0	-0.4	.	.
O=C(Nc1ccc(N2CCN(C(=O)c3ccccc3F)CC2)cc1)c1ncn[nH]1	4.2	3.7	-7.9	0.2	59.2*	-18.2%
O=C(N[C@H]1CC[C@H](CCn2cc(-c3ccccn3)nn2)O[C@H]1CO)c1cccnc1	.	.	.	.	85.0*	43.9µM*
COc1cc(CNCc2ccccn2)ccc1OCc1cccc(Cl)c1	-14.4	-2.2	-7.2	3.0	53.2*	-30.9%
Nc1ccc(C(=O)Nc2ccc3c(O)cc(S(=O)(=O)O)cc3c2)cc1	-11.2	11.3	0.5	0.1	69.3*	-34.1%
C/C(=N\NC(=O)c1ccc(Cl)c(Cl)c1)c1ccccn1	30.8	1.0	-8.1	-0.4	.	.
NC(=O)N/N=C/c1cn(-c2ccccc2)nc1-c1cccs1	-9.4	-1.8	-2.3	0.0	0.8	.
COCC(=O)Nc1ccc2c(c1)OC[C@H](C)N(C(=O)c1ccccc1F)C[C@@H](C)[C@@H](OC)CN(C)C2=O	.	.	.	.	-10.1	.
CC(C)(CO)NCc1cc(Br)ccc1OCc1ccccc1	6.1	1.3	-0.3	1.1	-3.0	.
C[C@@H]1CN([C@@H](C)CO)C(=O)c2cc(NC(=O)CCN3CCOCC3)ccc2O[C@@H]1CN(C)Cc1ccncc1	.	.	.	.	50.8*	-6.8%[38 µM]
Cc1ccc(C)c(S(=O)(=O)N2CCCOC2CNC(=O)C(=O)NCCCn2ccnc2)c1 (configuration not stated)	-0.3	0.8	0.3	-0.1	55.9*	-6.6%
CCCNC(=O)N[C@H]1CC[C@@H](CC(=O)NCCc2ccccc2)O[C@@H]1CO	.	.	.	.	-11.0	.
Cc1cc(C)cc(OCC(=O)Nc2nc(-c3ccccn3)cs2)c1	40.6	-13.3	4.3	0.7	2.6	.
Cc1cc2c(NC(=O)CC(C)(C)CC(=O)O)cccc2nn1	3.2	28.6	4.7	0.2	27.2*	-10.0%
CC(=O)NC(c1ccco1)c1cc(F)c2cccnc2c1O (configuration not stated)	50.5*	-3.8	-3.9	0.6	57.5*	45.4µM*
CCS(=O)(=O)Nc1ccc2c(c1)C(=O)N(C)C[C@@H](OC)[C@@H](C)CN(C(=O)C1CC1)[C@@H](C)CO2	.	.	.	.	-7.3	.
CSc1nnc(CCNS(=O)(=O)c2ccccc2Br)n1C	3.6	-1.0	1.7	0.0	-4.7	.
COCC(=O)Nc1ccc2c(c1)[C@@H]1C[C@@H](CC(=O)N3CCCCC3)O[C@H](CO)[C@@H]1O2	.	.	.	.	-4.7	.
Oc1ccc(/C=N/Nc2ncc(Br)cn2)c(O)c1	38.0	-9.9	-10.9	1.7	56.9*	30µM*
Fc1ccc(/C=N/Nc2ncnc3nc[nH]c23)cc1F	13.3	17.1	4.0	0.1	52.4*	-11.2%
Cc1ccc(S(=O)(=O)N(C)C[C@@H]2OCc3ccccc3-c3c(n(C)c4ccccc34)C(=O)N([C@H](C)CO)C[C@H]2C)cc1	.	.	.	.	1.0	.
SMILES	H9c2 protect	Vif inh	N-glyco inh	aDG glyco up	ARNT-TACC3 inh	ARNT Alpha ctr-1	others
O=C(NCCCn1ccnc1)C(=O)NCC1OCCN1S(=O)(=O)c1ccc(F)cc1 (configuration not stated)	4.3	-1.4	0.7	4.2	58.0*	31.6µM*
COCC(=O)Nc1ccc2c(c1)C(=O)N(C)[C@H]1CC[C@H](CC(=O)O)O[C@@H]1CO2	.	.	.	.	-1.6	.
CC1(C)Cc2c(sc3nc4n(-c5ccccc5)c(=O)c(CCC(=O)O)nn4c(=O)c23)CO1	-2.8	10.4	2.5	0.7	57.4*	-8.2%
N#C[C@H]1[C@@H](c2ccccc2)[C@H](CO)N1C(=O)C1CCCC1	.	.	.	.	7.4	.
CC(C)C(=O)NC(c1cccc([N+](=O)[O-])c1)c1ccc2cccnc2c1O (configuration not stated)	32.8	-3.5	-10.9	-0.3	63.0*	16.8µM*
CC1CN(Cc2ccc(O)c3ncccc23)CC(C)O1 (configuration not stated)	.	.	.	.	.	4.69µM*
O=C(N[C@H]1CC[C@@H](CCn2cc(-c3ccccn3)nn2)O[C@@H]1CO)c1cccnc1	.	.	.	.	83.2*	52.5µM*
Cc1ccc(-c2cc(C(=O)N/N=C/c3cccnc3)c3ccccc3n2)cc1C	-10.8	8.7	-0.9	-0.1	.	.
Cn1c2ccccc2c2ccc3c(c21)C(=O)C=CC3=O	-19.4	-10.2	?	0.0	5.3	.
COc1ccc(S(=O)(=O)N2CCOC2CNC(=O)C(=O)NCCCn2ccnc2)cc1OC (configuration not stated)	2.0	-0.5	2.9	-0.2	59.3*	-23.4%
CC(C)CC(=O)NC(c1cccs1)c1ccc2cccnc2c1O (configuration not stated)	20.3	5.3	-9.9	-0.9	.	.	ARNT Alpha ctr-2=6.98*
O=C(NCC1CC1)NC(=O)c1ccccc1F	-0.3	-5.2	0.4	-0.4	.	.
Cc1ccc(NC(=O)c2ccc(NCC3CCCO3)c([N+](=O)[O-])c2)cc1Cl (configuration not stated)	-5.6	10.9	0.5	-0.3	3.4	.
C[C@H](CO)N1C[C@H](C)[C@@H](CN(C)C(=O)Nc2ccccc2)Oc2ccc(NS(=O)(=O)c3ccc(Cl)cc3)cc2C1=O	.	.	.	.	-1.1	.
CCCNC(=O)[C@H]1[C@H](CO)[C@H]2Cn3c(cccc3=O)[C@@H]1N2S(=O)(=O)c1ccccc1C	.	.	.	.	-0.8	.
CN1CCC(n2[nH]c(-c3ccccc3)c(Cc3ccccc3)c2=O)CC1	2.3	8.5	2.0	0.7	+	-7.2%

Screening data as filed in PubChem BioAssay.
